Compound activity deposited in PubChem BioAssay by several laboratories.
The list is not random: actives were taken first. Their share in the collection is about 3.7%.
ANO1 block – mouse TMEM16A channel inhibition, primary screen | Q8BHY3 | HEK293 TMEM16A/YFP iodide influx fluorescence, ionomycin | normalized B-score (activity score, 25-100; higher = stronger inhibition) at 10 µM | hit rate 1.2% among 310,000 | AID 588511;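 active means ratio plate-corrected score three or more library SD toward inhibition, starting fluorescence score within five deviations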;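 further: score derived from kinetic fluorescence span divided by baseline fluorescence per well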
GPR7 antagonist – blocks human GPR7 receptor signaling; P48145; GPR7-expressing cells, fluorescence antagonist assay; inhibition, % at 4.4 µM; hit rate 1.1% among 290,000; AID 1861; in the data active means inhibition above about 16%, passing the limit was not always enough;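 further: cells stimulated with the agonist NPW; 0% = agonist with vehicle and 100% = vehicle without agonist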
Target sequence (P48145 whole entry, looked up): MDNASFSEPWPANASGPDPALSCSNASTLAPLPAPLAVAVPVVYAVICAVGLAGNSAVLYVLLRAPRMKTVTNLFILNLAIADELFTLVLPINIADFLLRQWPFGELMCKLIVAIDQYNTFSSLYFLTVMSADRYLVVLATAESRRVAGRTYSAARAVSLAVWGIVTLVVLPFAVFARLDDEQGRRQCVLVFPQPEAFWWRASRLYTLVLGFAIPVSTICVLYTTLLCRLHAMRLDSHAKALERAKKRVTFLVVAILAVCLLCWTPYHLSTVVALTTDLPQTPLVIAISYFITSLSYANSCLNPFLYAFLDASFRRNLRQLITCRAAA
Kir21 inh – inhibitors of mouse Kir2.1 inward-rectifier potassium channel | P35561 | HEK293-Kir2.1, FluxOR thallium flux fluorescence; hits give low values | B-score at 10 µM | hit rate 0.85% among 310,000 | AID 1672;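 active means fluorescence ratio B-score at or below minus 3 SD of library scores, with starting-brightness B-score within 2 SD, cut at about -4.2 in these data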;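 further: channel flux triggered by added potassium and thallium sulfate stimulus; B-score of peak minus minimum fluorescence over baseline after thallium stimulus; more negative B-score means stronger Kir2.1 block with less thallium influx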
CHT inh – inhibitors of human choline transporter CHT; B-score at 10 µM; Q9GZV3; AID 488975; hit rate 0.86% among 310,000; CHT-expressing cells, membrane potential dye, choline response; hits give low values;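 active means B-score over 3 SD under the library average, and starting fluorescence ratio not unusually high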;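 further: choline stimulus applied at its EC90 after an EC20 pre-addition; B-score computed on integrated fluorescence ratio after choline addition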
TMEM16A act – activates or potentiates the mouse TMEM16A chloride channel; HEK293 TMEM16A/YFP-H148Q/I152L, iodide quench fluorescence; hits give low values; AID 623877; hit rate 0.3% among 340,000; B-score at 10 µM;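 active means fluorescence-ratio B-score plate-corrected deviation score at least 3 library SD below zero, with starting fluorescence score within 5 deviations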;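 further: channel opened by trigger with iodide after compound preincubation; score built on the fluorescence ratio of max minus min over baseline; more negative score means more quench and so TMEM16A activation or potentiation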
CHT PAM – human CHT allosteric activation | B-score at 10 µM | Q9GZV3 | CHT-expressing cells, membrane potential dye, choline EC20; hits give high values; LV-AA mutant CHT in HEK293 cells | AID 488977 | hit rate 0.49% among 310,000;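 active means initial fluorescence not abnormally high and integrated response B-score, plate-corrected, over 3 SD above library mean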
CHT block conf – confirmation of human choline transporter CHT inhibitors | shares compounds with CHT inh | CHT-expressing cells, choline membrane potential dye; LV-to-AA substituted CHT, HEK293 cells | CHT activity remaining % of control (hits give low values), % at 10 µM | hit rate 70% among 2,400 | AID 493221;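 active means choline transporter activity left, mean of duplicates at 10 µM, below buffer-only control mean minus 3 SD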;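 further: depolarization triggered by choline at its EC90 following an EC20 pre-addition; 0% = hemicholinium-3 full block and 100% = buffer-only control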
HEK293 MPD ctr – CHT inhibitor counter-screen hit in parental HEK293 cells; shares compounds with CHT inh; membrane potential dye, choline response; active = decrease or increase beyond buffer ±3SD; membrane potential ratio readout (active if shifted either direction beyond buffer ±3SD; no single direction) at 10 µM; hit rate 4% among 2,400;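 further: parental cells lack the transporter so any hit is non-specific; ratio is peak minus trough fluorescence over baseline after EC90 choline challenge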
Active calls of the source: *; i = inactive; / = not tested or not shown.

SMILES	ANO1 block	GPR7 antagonist	Kir21 inh	CHT inh	TMEM16A act	CHT PAM	CHT block conf	HEK293 MPD ctr
Cc1ccc(NC(=O)Nc2cc(C(F)(F)F)c[nH]c2=O)cc1	i	-14	0.16	i	i	i	/	/
C=CCN=C1S/C(=C\c2ccc(N(C)C)cc2)C(=O)N1CC=C	i	2	0.15	i	i	i	/	/
CCOC(=O)C1=C(C)N=c2s/c(=C\c3ccc(OCC(=O)O)cc3)c(=O)n2C1c1ccccc1OC (stereo not given)	i	-11	1.3	i	i	i	/	/
CCOc1ccccc1C(=O)OCC(=O)Nc1nnc(-c2ccccc2)o1	i	/	-1	i	i	i	/	/
COc1cc(O)c(C(CC(=O)N2CCN(c3ccccc3)CC2)c2ccc(N(C)C)cc2)c(OC)c1 (stereo not given)	i	/	-0.93	-11*	i	i	i	i
Cn1nc(C(F)(F)F)c(-c2ccccc2)c1NC(=O)c1ccco1	i	3	0.05	-5.6*	i	i	36%*	i
CCO[C@H]1OC(C(=O)NCc2nc3ccccc3[nH]2)=C[C@@H](c2ccccc2)[C@@H]1CCCO	i	-5	0.01	i	i	i	/	/
CCc1nc2ccccc2n1CCc1ccccc1	i	22	-2.7	i	i	i	/	/
O=c1c(-c2ccc(O)cc2O)coc2cc(O)cc(O)c12	i	-15	-0.51	i	i	i	/	/
Cc1ccc(N2NC(=O)/C(=C\c3cc4c(cc3[N+](=O)[O-])OCO4)C2=O)cc1C	i	-7	-6.5*	-5*	i	i	42%*	i
CN1CCN(c2ncc(CN3C(=O)c4ccccc4C3=O)s2)CC1	i	0	-0.79	-5.3*	i	i	57%*	i
COc1cccc(C(=O)Nc2ccc(C(=O)O)cc2)c1	i	12	-1.4	i	i	i	/	/
Cc1ccc2cc3c(NS(=O)(=O)c4cccc5nonc45)nn(CC(C)C)c3nc2c1	i	-11	0.84	-6*	i	i	64%*	i
Cc1cccc(-n2cc(CN3CCN(Cc4nccn4C)CC3)c(-c3cccc(F)c3)n2)c1	i	-4	-1	-9.7*	i	i	20%*	i
COc1ccc(-c2csc3nc(C)nc(N4CCN(c5ccc(C(C)=O)cc5)CC4)c23)cc1OC	i	-14	-0.68	i	i	i	/	/
Cc1ccccc1OCCC(=O)OCC(=O)c1c(N)n(CC(C)C)c(=O)n(C)c1=O	i	5	0.06	-6.6*	i	i	58%*	i
CCCn1c(SCC(=O)Nc2cccc(S(=O)(=O)NC3=NCCCCC3)c2)nc2ccccc2c1=O	i	-15	0.28	i	i	i	/	/
Cc1ccc2nc(Cc3ccc(N)cc3)[nH]c2c1	i	1	-0.91	i	i	i	/	/
CS(=O)(=O)c1ncc(Cl)c(C(=O)Nc2ccc(N3CCOCC3)cc2)n1	i	1	-3.9	-6.9*	i	i	56%*	i
CCOC(=O)c1c(NC(=O)CSc2nnc(-c3ccccc3)n2CC)sc(C(C)=O)c1C	i	-7	0.54	-5.3*	i	i	i	i
COc1ccc(NC(C)=O)cc1S(=O)(=O)NC1CCSc2ccccc21 (stereo not given)	i	-11	0.89	i	i	i	/	/
CCOC(=O)c1cccc(Nc2ncnc3ccccc23)c1	i	7	-2.1	-8.2*	i	i	25%*	i
O=c1[nH]c(=O)c2[nH]c(=S)n(-c3ccccc3)c2[nH]1	/	/	/	/	i	/	/	/
CC1CCCC(NC(=O)c2ccc(CNc3c(N4CCCC4)c(=O)c3=O)cc2)C1C (stereo not given)	i	-6	1.9	-13*	i	i	0.2%*	i
CCc1ccc(N=c2c([N+](=O)[O-])nn(-c3ccc4c(c3)OCCO4)n2O)cc1	i	1	2.4	-6.3*	i	i	69%*	i
SMILES	ANO1 block	GPR7 antagonist	Kir21 inh	CHT inh	TMEM16A act	CHT PAM	CHT block conf	HEK293 MPD ctr
CC(CNC(=O)c1ccc(OC2CCN(Cc3ccccn3)CC2)cc1)c1ccccc1 (stereo not given)	i	-6	-0.67	-12*	i	i	10%*	i
Cc1noc(C)c1CSc1nc2[nH]ncc2c(=O)n1-c1ccccc1	i	11	-0.91	-5.5*	i	i	i	i
Cc1cc(C)nc(SCc2cc(=O)c(OC(=O)c3ccc(S(=O)(=O)N4CCCC4)cc3)co2)n1	i	2	1.8	-7.2*	i	i	51%*	i
CC1CCC(C(C)C)C(OCC(O)CNC(C)c2ccccc2)C1 (stereo not given)	i	11	-2	i	i	i	/	/
Cc1cc(C(=O)NCC(=O)OC(C)C(=O)N2CCOCC2)ccc1[N+](=O)[O-] (stereo not given)	/	/	/	/	i	/	/	/
Cc1nn(Cc2ccccc2)c(C)c1CNC(=O)[C@H](C)N=C1NS(=O)(=O)c2ccccc21	/	/	/	/	i	/	/	/
CC1CC(C)CN(C(=O)c2ccc(NS(=O)(=O)c3ccc4[nH]c(=O)[nH]c4c3)cc2)C1 (stereo not given)	i	/	0.45	i	i	i	/	/
Cc1ccc2nc(SCC(=O)c3ccc(Cl)s3)[nH]c2c1	i	-7	-0.54	i	i	i	/	/
COc1ccc(Oc2c(Cl)cnn(-c3ccc(F)cc3)c2=O)cc1	i	29	-1.4	i	i	i	/	/
Cc1cccc(C)c1OCc1cc(C(=O)NCC2CC2)no1	i	-12	0.39	i	i	i	/	/
C/C(=N\OCC(=O)Nc1ccccc1C(=O)O)c1cccs1	i	-9	0.01	-6.2*	i	i	44%*	i
OCCNC(=S)NCc1ccccc1	i	-13	0.36	i	i	i	/	/
O=C(O)c1ccc(CNCc2ccc(F)cc2)cc1	i	2	0.15	i	i	i	/	/
CCOCCCn1c(=NC(C)=O)c(C#N)cc2c(=O)n3ccccc3nc21	i	-2	-1.6	i	i	i	/	/
Cc1nc2ccc(NS(=O)(=O)c3ccc(Br)cc3)cc2s1	/	/	/	/	i	/	/	/
Cc1cc(C)n2nc(SCc3cccc(S(=O)(=O)N(C)C)c3)nc2n1	i	-10	-0.84	-5.3*	i	i	68%*	i
O=C1c2ccccc2C(=O)c2c(Nc3ccc(CCO)cc3)ccc(O)c21	i	3	0.03	-7.4*	i	i	67%*	i
